Most compounds without a hit are left out; they make up all but 13% or so of the library.
USP30 inh: inhibitors of human USP30 deubiquitinase | Q70CQ3 | purified USP30, Ub-rhodamine cleavage fluorescence | inhibition, % at 25 µM | hit rate 5.3% among 47,000 | AID 1645860
USP17 inh: human USP17-like deubiquitinase inhibition; purified USP17, Ub-rhodamine cleavage fluorescence, 3 h; inhibition, % at 50 µM; hit rate 6.5% among 47,000; AID 1645855
USP8 block: inhibitors of human USP8 deubiquitinase; purified USP8, Ub-rhodamine cleavage fluorescence, 30 min; P40818; hit rate 4.2% among 47,000; inhibition, % at 20 µM
USP28 block: blocks human USP28 ubiquitin-rhodamine cleavage | hit rate 3% among 47,000 | AID 1645857 | inhibition, % at 25 µM | purified USP28, Ub-rhodamine cleavage fluorescence, 30 min | Q96RU2
Numbers without * were called inactive. Rule as the data show it: active = inhibition above about 30%; inactive = the rest.

What do the screens show for `CCCc1c(C(=O)NC2CCCCC2)cnn1-c1ccc(Cl)cc1`?
USP30 inh: 21; USP17 inh: 36*; USP8 block: -1; USP28 block: 7

What do the screens show for `COc1cccc(C2c3[nH]c4ccccc4c3C[C@@H]3C(=O)N(CCC4=CCCCC4)CC(=O)N23)c1` (some centres not stated)?
USP30 inh: inactive; USP17 inh: -89; USP8 block: -57; USP28 block: -157

How did COc1ccccc1NC(=O)Nc1ccc(NC(=O)c2ccccc2O)cc1 do in these assays?
USP30 inh: 59*; USP17 inh: 31*; USP8 block: 85*; USP28 block: 9

How did COc1cc(N)c(Cl)cc1C(=O)OCC(=O)Nc1ccc2c(c1)OCCO2 do in these assays?
USP30 inh: 0; USP17 inh: 20; USP8 block: 14; USP28 block: 37*

What do the screens show for `Cc1ccc(NC(=O)C2CCCN(c3cnc4nccnc4c3)C2)c(F)c1` (configuration not stated)?
USP30 inh: inactive; USP17 inh: -147; USP8 block: -94; USP28 block: -130

What do the screens show for `Cn1c(=O)c2c(nc(CN3CCN(c4ccccc4F)CC3)n2Cc2ccccc2Cl)n(C)c1=O`?
USP30 inh: 31*; USP17 inh: 9; USP8 block: 12; USP28 block: 15

How did CCCCC/C=C/C=C/C(=O)OC1C(O)CC(c2ccc3c(c2O)C(=O)c2c(O)cc4cc(C)cc(O)c4c2C3=O)OC1C (configuration not stated) do in these assays?
USP30 inh: 26; USP17 inh: 88*; USP8 block: 57*; USP28 block: 36*

How did CCCCCn1c(SCc2cccnc2)nc2cc(C(=O)NCc3ccco3)ccc2c1=O do in these assays?
USP30 inh: -4; USP17 inh: 0; USP8 block: -3; USP28 block: 0

How did c1ccc(CCNc2nc3ccccc3s2)cc1 do in these assays?
USP30 inh: -9; USP17 inh: -9; USP8 block: -4; USP28 block: 35*

How did COc1cccc(CNC(=O)CCCCCn2c(=O)[nH]c3ccccc3c2=O)c1 do in these assays?
USP30 inh: 41*; USP17 inh: 29; USP8 block: 17; USP28 block: 12

Results for CC(C)CCn1c(=O)c2ccccc2n2c(CCC(=O)NCc3ccccc3Cl)nnc12 ?
USP30 inh: -12; USP17 inh: -1; USP8 block: 19; USP28 block: -5

What do the screens show for `COc1ccc(NC(=O)CSc2n[nH]c(C(C)C)n2)c(OC)c1`?
USP30 inh: 2; USP17 inh: -7; USP8 block: 1; USP28 block: -11

Results for O=C(c1ccco1)N1CCC2(CC1)CC1(CO2)Nc2ccccc2-n2cccc21 (configuration not stated) ?
USP30 inh: -26; USP17 inh: 80*; USP8 block: 67*; USP28 block: 19

How did O=C(Nc1ccccc1)Nc1cnc2ccc(C(=O)NCc3ccncc3)cn2c1=O do in these assays?
USP30 inh: 19; USP17 inh: 16; USP8 block: 15; USP28 block: 10

What do the screens show for `OC(COCc1ccc2c(c1)OCO2)CN1CCN(Cc2ccc(Cl)cc2)CC1` (configuration not stated)?
USP30 inh: -24; USP17 inh: -25; USP8 block: -8; USP28 block: -6

How did O=C1CN(C(=O)CC2CCCCC2)C(c2ccccc2)c2cc(Br)ccc2N1 (configuration not stated) do in these assays?
USP30 inh: 41*; USP17 inh: 12; USP8 block: 21; USP28 block: 25

How did Cc1cc(OCC(=O)NCCc2nc3ccccc3[nH]2)ccc1Cl do in these assays?
USP30 inh: 10; USP17 inh: -3; USP8 block: 2; USP28 block: -4

What do the screens show for `O=C(/C=C/c1ccccc1)Nc1nc(-c2ccccc2)c(-c2ccccc2)s1`?
USP30 inh: 22; USP17 inh: 11; USP8 block: 19; USP28 block: 16

Results for Cc1ccc(N(C)S(=O)(=O)C2CCS(=O)(=O)C2)cc1 (configuration not stated) ?
USP30 inh: 31*; USP17 inh: 14; USP8 block: -11; USP28 block: 18

Results for COc1cccc(C(c2c(O)cc(C)n(Cc3ccccc3)c2=O)N2CCN(C)CC2)c1 (configuration not stated) ?
USP30 inh: -12; USP17 inh: 4; USP8 block: 14; USP28 block: 6

What do the screens show for `O=C(CCCn1c(=O)c2cc(Cl)ccc2n(CC(=O)Nc2cccc(F)c2)c1=O)NCc1ccco1`?
USP30 inh: 12; USP17 inh: 0; USP8 block: 30*; USP28 block: -9

Results for Cc1ccc(O)c(-c2cc(C(=O)Nc3ccccc3Cl)[nH]n2)c1 ?
USP30 inh: 27; USP17 inh: 68*; USP8 block: 5; USP28 block: 6

How did C[C@H]1O[C@@H](c2ccc3c(c2O)C(=O)c2ccc(C[C@@](C)(O)CC(=O)O)c(O)c2C3=O)C[C@@H](O)[C@@H]1O do in these assays?
USP30 inh: inactive; USP17 inh: -163; USP8 block: -276; USP28 block: -183

What do the screens show for `Cc1cc(C)cc(-n2ccn3c(CCC(=O)Nc4ccc(F)cc4)nnc3c2=O)c1`?
USP30 inh: 49*; USP17 inh: 22; USP8 block: -14; USP28 block: 16

Results for CN(C)c1nc(N)c(C(=O)N=C(N)N)nc1Cl ?
USP30 inh: 7; USP17 inh: 2; USP8 block: -2; USP28 block: 9

How did CN1CC[C@@H]2[C@H]1C(=O)NC[C@H](CCC(=O)N1CCN(c3ccccn3)CC1)N2C do in these assays?
USP30 inh: 26; USP17 inh: -70; USP8 block: 72*; USP28 block: 44*

What do the screens show for `O=C1NC2(CCN(C(=O)c3ccc(OC4CSC4)cc3)CC2)Nc2ccccc21`?
USP30 inh: 1; USP17 inh: -2; USP8 block: -23; USP28 block: -6

How did COc1ccc(NC(=O)C2c3ccccc3C(=O)N(C3CCCC3)C2c2cccs2)cc1OC (configuration not stated) do in these assays?
USP30 inh: 16; USP17 inh: 56*; USP8 block: 20; USP28 block: 26

What do the screens show for `Cc1sc(NC(=O)CN2CCCC2)nc1-c1ccc2c(c1)CCN2C(=O)c1cccc(F)c1`?
USP30 inh: 35*; USP17 inh: 18; USP8 block: -11; USP28 block: 27

Results for O=C1Nc2cc(C(=O)N3CCCC3)ccc2NC1CS(=O)(=O)Cc1ccc(F)cc1Cl (configuration not stated) ?
USP30 inh: -260; USP17 inh: -13; USP8 block: 35*; USP28 block: -49

What do the screens show for `Cc1nc2ccc(NC(=O)COc3ccccc3[N+](=O)[O-])cc2s1`?
USP30 inh: 57*; USP8 block: 44*; USP28 block: 6

What do the screens show for `Cc1ccc(N2CCC3(CCCN(C(=O)c4cnccn4)C3)C2)nn1` (configuration not stated)?
USP30 inh: 24; USP17 inh: 13; USP8 block: -2; USP28 block: 10

What do the screens show for `COc1ccccc1OCC(=O)Nc1ccc2c(c1)CCC(=O)N2Cc1ccccc1`?
USP30 inh: 54*; USP17 inh: 14; USP8 block: 11; USP28 block: 15

How did O=C(Nc1ccc(N2CCN(Cc3ccccc3)C2=O)nc1)c1ccncc1 do in these assays?
USP30 inh: -10; USP17 inh: -51; USP8 block: -37; USP28 block: 11

From PubChem BioAssay
